Experimental data from the supplement of paper PMC7765376.
Counter-ions that a name gives are not always drawn. The full ranking holds about 1,500 compounds; the median of “Excess HSA synergy score (sum over dose matrix of excess over highest single agent)” is about 43, and the lowest 2% start at about -900. This excerpt belongs to a sample that is enriched for the lowest values.

System: PEO-1
Experiment: Excess HSA synergy score (sum over dose matrix of excess over highest single agent) (score (summed % response)); higher = less synergy / more antagonism (negative = synergy)
Conditions: 72 h, read-out: viability/apoptosis luminescence (CellTiter-Glo or Caspase3-Glo / not stated per table)
[1] = matrix design: 6x6, 5-fold dilutions (primary screen)
[2] = matrix design: 10x10, 9-step dilutions (confirmatory)

| Compound | Excess HSA synergy score [1] | Excess HSA synergy score [2] |
| --- | --- | --- |
| Clc1ccc(-c2nc3sccn3c2/C=N/OCc2ccc(Cl)c(Cl)c2)cc1 + CC[C@H](NC(=O)[C@H](C)NC)C(=O)N1C[C@@H](O)C[C@H]1Cc1c(-c2[nH]c3cc(F)ccc3c2C[C@@H]2C[C@H](O)CN2C(=O)[C@H](CC)NC(=O)[C@H](C)NC)[nH]c2cc(F)ccc12 [Birinapant] | 56.2 | – |
| CCCCCNC(=O)N1CCC(CN(Cc2ccc(Cl)cc2)Cc2ccc([N+](=O)[O-])s2)C1 (stereo not drawn) + CC[C@H](NC(=O)[C@H](C)NC)C(=O)N1C[C@@H](O)C[C@H]1Cc1c(-c2[nH]c3cc(F)ccc3c2C[C@@H]2C[C@H](O)CN2C(=O)[C@H](CC)NC(=O)[C@H](C)NC)[nH]c2cc(F)ccc12 [Birinapant] | -0.0169 | – |
| COc1ccc2c(OCc3nnc4ccc(-c5ccccc5)nn34)ccnc2c1 + CC[C@H](NC(=O)[C@H](C)NC)C(=O)N1C[C@@H](O)C[C@H]1Cc1c(-c2[nH]c3cc(F)ccc3c2C[C@@H]2C[C@H](O)CN2C(=O)[C@H](CC)NC(=O)[C@H](C)NC)[nH]c2cc(F)ccc12 [Birinapant] | -55.6 | – |
| O=c1ccn(C2OC(CO)C(O)C2F)c(=O)[nH]1 (stereo not drawn) + CC[C@H](NC(=O)[C@H](C)NC)C(=O)N1C[C@@H](O)C[C@H]1Cc1c(-c2[nH]c3cc(F)ccc3c2C[C@@H]2C[C@H](O)CN2C(=O)[C@H](CC)NC(=O)[C@H](C)NC)[nH]c2cc(F)ccc12 [Birinapant] | 232 | – |
| CN1CCCN=C1/C=C/c1cccs1 [Pyrantel pamoate] + CC[C@H](NC(=O)[C@H](C)NC)C(=O)N1C[C@@H](O)C[C@H]1Cc1c(-c2[nH]c3cc(F)ccc3c2C[C@@H]2C[C@H](O)CN2C(=O)[C@H](CC)NC(=O)[C@H](C)NC)[nH]c2cc(F)ccc12 [Birinapant] | 18.2 | – |
| COc1ccc(-c2c(-c3ccc(O)cc3O)n[nH]c2C)cc1 + CC[C@H](NC(=O)[C@H](C)NC)C(=O)N1C[C@@H](O)C[C@H]1Cc1c(-c2[nH]c3cc(F)ccc3c2C[C@@H]2C[C@H](O)CN2C(=O)[C@H](CC)NC(=O)[C@H](C)NC)[nH]c2cc(F)ccc12 [Birinapant] | 59.5 | – |
| CC(C)(O)CC[C@@H](O)[C@](C)(O)[C@H]1CC[C@@]2(O)C3=CC(=O)[C@@H]4C[C@@H](O)[C@@H](O)C[C@]4(C)[C@H]3CC[C@]12C [20-hydroxyecdysone] + CC[C@H](NC(=O)[C@H](C)NC)C(=O)N1C[C@@H](O)C[C@H]1Cc1c(-c2[nH]c3cc(F)ccc3c2C[C@@H]2C[C@H](O)CN2C(=O)[C@H](CC)NC(=O)[C@H](C)NC)[nH]c2cc(F)ccc12 [Birinapant] | 229 | – |
| COCC[n+]1c2c(n(Cc3cnccn3)c1C)C(=O)c1ccccc1C2=O [Sepantronium bromide] + CC[C@H](NC(=O)[C@H](C)NC)C(=O)N1C[C@@H](O)C[C@H]1Cc1c(-c2[nH]c3cc(F)ccc3c2C[C@@H]2C[C@H](O)CN2C(=O)[C@H](CC)NC(=O)[C@H](C)NC)[nH]c2cc(F)ccc12 [Birinapant] | 55.3 | 281 |
| O[C@@H](CNC[C@H](O)[C@H]1CCc2cc(F)ccc2O1)[C@@H]1CCc2cc(F)ccc2O1 (racemic) [rac Nebivolol hydrochloride] + CC[C@H](NC(=O)[C@H](C)NC)C(=O)N1C[C@@H](O)C[C@H]1Cc1c(-c2[nH]c3cc(F)ccc3c2C[C@@H]2C[C@H](O)CN2C(=O)[C@H](CC)NC(=O)[C@H](C)NC)[nH]c2cc(F)ccc12 [Birinapant] | 50.2 | – |
| N#CC1(c2cccc(C(=O)Nc3cc(Oc4ccc5nc(NC(=O)C6CC6)sc5n4)ccc3F)c2Cl)CC1 [Takeda-6d] + CC[C@H](NC(=O)[C@H](C)NC)C(=O)N1C[C@@H](O)C[C@H]1Cc1c(-c2[nH]c3cc(F)ccc3c2C[C@@H]2C[C@H](O)CN2C(=O)[C@H](CC)NC(=O)[C@H](C)NC)[nH]c2cc(F)ccc12 [Birinapant] | 135 | – |
| CCC1=C[C@@H]2CN(C1)Cc1c([nH]c3ccccc13)[C@@](C(=O)OC)(c1cc3c(cc1OC)N(C)[C@H]1[C@@](O)(C(=O)OC)[C@H](OC(C)=O)[C@]4(CC)C=CCN5CC[C@]31[C@@H]54)C2 [Vinorelbine] + CC[C@H](NC(=O)[C@H](C)NC)C(=O)N1C[C@@H](O)C[C@H]1Cc1c(-c2[nH]c3cc(F)ccc3c2C[C@@H]2C[C@H](O)CN2C(=O)[C@H](CC)NC(=O)[C@H](C)NC)[nH]c2cc(F)ccc12 [Birinapant] | 91.9 | – |
| Cc1c(CN2CCN(S(C)(=O)=O)CC2)sc2c(N3CCOCC3)nc(-c3cnc(N)nc3)nc12 + CC[C@H](NC(=O)[C@H](C)NC)C(=O)N1C[C@@H](O)C[C@H]1Cc1c(-c2[nH]c3cc(F)ccc3c2C[C@@H]2C[C@H](O)CN2C(=O)[C@H](CC)NC(=O)[C@H](C)NC)[nH]c2cc(F)ccc12 [Birinapant] | 87.6 | – |
| CCC(=O)NCC[C@@H]1CCc2ccc3c(c21)CCO3 [Ramelteon] + CC[C@H](NC(=O)[C@H](C)NC)C(=O)N1C[C@@H](O)C[C@H]1Cc1c(-c2[nH]c3cc(F)ccc3c2C[C@@H]2C[C@H](O)CN2C(=O)[C@H](CC)NC(=O)[C@H](C)NC)[nH]c2cc(F)ccc12 [Birinapant] | 10.8 | – |
| O=C(Nc1ccccc1Br)N[C@@H]1CCN(c2ccc(C(F)(F)F)cn2)C1 + CC[C@H](NC(=O)[C@H](C)NC)C(=O)N1C[C@@H](O)C[C@H]1Cc1c(-c2[nH]c3cc(F)ccc3c2C[C@@H]2C[C@H](O)CN2C(=O)[C@H](CC)NC(=O)[C@H](C)NC)[nH]c2cc(F)ccc12 [Birinapant] | -16.5 | – |
| O=C(Nc1nc2cccc(-c3ccc(CN4CCS(=O)(=O)CC4)cc3)n2n1)C1CC1 [Filgotinib] + CC[C@H](NC(=O)[C@H](C)NC)C(=O)N1C[C@@H](O)C[C@H]1Cc1c(-c2[nH]c3cc(F)ccc3c2C[C@@H]2C[C@H](O)CN2C(=O)[C@H](CC)NC(=O)[C@H](C)NC)[nH]c2cc(F)ccc12 [Birinapant] | 94.7 | – |
| N[C@@H](CSC(c1ccccc1)(c1ccccc1)c1ccccc1)C(=O)O [S-Trityl-L-cysteine] + CC[C@H](NC(=O)[C@H](C)NC)C(=O)N1C[C@@H](O)C[C@H]1Cc1c(-c2[nH]c3cc(F)ccc3c2C[C@@H]2C[C@H](O)CN2C(=O)[C@H](CC)NC(=O)[C@H](C)NC)[nH]c2cc(F)ccc12 [Birinapant] | -23.2 | – |
| COc1cccc2nc(-c3cccs3)nc(NN3C(=O)C=C(C)C3=O)c12 + CC[C@H](NC(=O)[C@H](C)NC)C(=O)N1C[C@@H](O)C[C@H]1Cc1c(-c2[nH]c3cc(F)ccc3c2C[C@@H]2C[C@H](O)CN2C(=O)[C@H](CC)NC(=O)[C@H](C)NC)[nH]c2cc(F)ccc12 [Birinapant] | -105 | -1130 |
| Cc1cc(Nc2cc(CN3CCOCC3)c3nc(C)c(Cc4ccc(Cl)cc4F)n3n2)n[nH]1 [Gandotinib] + CC[C@H](NC(=O)[C@H](C)NC)C(=O)N1C[C@@H](O)C[C@H]1Cc1c(-c2[nH]c3cc(F)ccc3c2C[C@@H]2C[C@H](O)CN2C(=O)[C@H](CC)NC(=O)[C@H](C)NC)[nH]c2cc(F)ccc12 [Birinapant] | 66.5 | – |
| CN1C(=O)C(Cc2c[nH]c3ccccc23)NC1=S (stereo not drawn) [Necrostatin-1] + CC[C@H](NC(=O)[C@H](C)NC)C(=O)N1C[C@@H](O)C[C@H]1Cc1c(-c2[nH]c3cc(F)ccc3c2C[C@@H]2C[C@H](O)CN2C(=O)[C@H](CC)NC(=O)[C@H](C)NC)[nH]c2cc(F)ccc12 [Birinapant] | 340 | – |
| C/C=C1\NC(=O)[C@H]2CSSCC/C=C/[C@H](CC(=O)N[C@H](C(C)C)C(=O)N2)OC(=O)[C@H](C(C)C)NC1=O [Romidepsin] + CC[C@H](NC(=O)[C@H](C)NC)C(=O)N1C[C@@H](O)C[C@H]1Cc1c(-c2[nH]c3cc(F)ccc3c2C[C@@H]2C[C@H](O)CN2C(=O)[C@H](CC)NC(=O)[C@H](C)NC)[nH]c2cc(F)ccc12 [Birinapant] | -212 | -1300 |
| C[C@H](NC(=O)C(=O)Nc1ccccc1C(C)(C)C)C(=O)N[C@@H](CC(=O)O)C(=O)COc1c(F)c(F)cc(F)c1F [Emricasan] + CC[C@H](NC(=O)[C@H](C)NC)C(=O)N1C[C@@H](O)C[C@H]1Cc1c(-c2[nH]c3cc(F)ccc3c2C[C@@H]2C[C@H](O)CN2C(=O)[C@H](CC)NC(=O)[C@H](C)NC)[nH]c2cc(F)ccc12 [Birinapant] | – | -606 |
| NS(=O)(=O)OC[C@@H]1C[C@@H](n2ccc3c(N[C@H]4CCc5ccccc54)ncnc32)C[C@@H]1O + CC[C@H](NC(=O)[C@H](C)NC)C(=O)N1C[C@@H](O)C[C@H]1Cc1c(-c2[nH]c3cc(F)ccc3c2C[C@@H]2C[C@H](O)CN2C(=O)[C@H](CC)NC(=O)[C@H](C)NC)[nH]c2cc(F)ccc12 [Birinapant] | -120 | -1280 |
| COc1cc(C(C)=O)ccc1OCCCN1CCC(c2noc3cc(F)ccc23)CC1 [Iloperidone] + CC[C@H](NC(=O)[C@H](C)NC)C(=O)N1C[C@@H](O)C[C@H]1Cc1c(-c2[nH]c3cc(F)ccc3c2C[C@@H]2C[C@H](O)CN2C(=O)[C@H](CC)NC(=O)[C@H](C)NC)[nH]c2cc(F)ccc12 [Birinapant] | 75 | – |
| COc1cccc2c(NCc3ccccc3)nc(-n3c(N)nc4ccccc43)nc12 + CC[C@H](NC(=O)[C@H](C)NC)C(=O)N1C[C@@H](O)C[C@H]1Cc1c(-c2[nH]c3cc(F)ccc3c2C[C@@H]2C[C@H](O)CN2C(=O)[C@H](CC)NC(=O)[C@H](C)NC)[nH]c2cc(F)ccc12 [Birinapant] | 17 | – |
